USP10 block: human USP10 deubiquitinase inhibition; purified USP10, Ub-rhodamine fluorescence, 60 min; AID 1645856; inhibition, % at 20 µM; hit rate 1.1% among 47,000
USP28 block: blocks human USP28 ubiquitin-rhodamine cleavage; Q96RU2; purified USP28, Ub-rhodamine cleavage fluorescence, 30 min; inhibition, % at 25 µM; hit rate 3% among 47,000; AID 1645857
USP8 inh: inhibitors of human USP8 deubiquitinase. P40818. purified USP8, Ub-rhodamine cleavage fluorescence, 30 min. inhibition, % at 20 µM. hit rate 4.2% among 47,000. AID 1645853
USP30 inh: inhibitors of human USP30 deubiquitinase; purified USP30, Ub-rhodamine cleavage fluorescence; hit rate 5.3% among 47,000; Q70CQ3; AID 1645860; inhibition, % at 25 µM
USP17 inh: inhibitors of human USP17 deubiquitinase | A8MUK1 | purified USP17, Ub-rhodamine cleavage fluorescence, 3 h | inhibition, % at 50 µM | hit rate 6.5% among 47,000 | AID 1645855
Each line names hits and unclear results; the compound was inactive in the other large screens. A selection: hits, their analogues and other compounds. The true share with any hit is near 14%. Rule as the data show it: active = inhibition above about 30%; inactive = the rest.

O=C(NCc1ccc(F)cc1)NC1CCN(c2ccccc2)C1=O (centres undefined)	none
O=C(/C=C/c1ccccc1)N1CCN(C2=NS(=O)(=O)c3ccccc32)CC1	USP30 inh 80
CCn1c(CN2CCc3c(nc(-c4ccccn4)[nH]c3=O)C2)nc2ccccc21	none
Cc1cccc(-c2nc3c4cnn(-c5ccc(Cl)cc5)c4ncn3n2)c1	none
Cc1ccc2c(CNCCC3=CCCCC3)c(C(=O)O)n(C)c2c1	USP10 block 71.7
N#Cc1c(N2CCOCC2)nc(N)c2c(N)nc3c(c12)CC(c1ccccc1)O3 (centres undefined)	none
Cc1nc(-c2ccccc2F)sc1C(=O)Nc1cccnc1	USP17 inh 54
COc1cccc(NC(=O)COc2cc(C)nc(N3CCCCCC3)n2)c1	none
Cc1cc(N2CCC(NC(=O)NCc3ccc(F)cc3)C2=O)ccc1F (centres undefined)	USP17 inh 70
CC1=C(C(=O)OC2CCCC2)C(c2ccc(C)c(Br)c2)NC(=O)N1 (centres undefined)	none
NC(=O)C1CCN(C(=O)CCCn2c(=O)[nH]c3cc(Cl)ccc3c2=O)CC1	none
CC(C)c1cc(NCc2ccco2)n2nc(-c3cccnc3)nc2n1	USP30 inh 37, USP17 inh 31
O=C(Nc1cccc(F)c1)C1CCN(C(=O)c2cc(-c3ccncc3)n[nH]2)CC1	none
O=C(NCc1cc(=O)n2c(n1)CNCCC2)c1ccco1	none
COc1ccc(C)cc1NC(=O)COC(=O)Cn1cnc2ccccc21	none
Cc1cc(NCC(=O)Nc2ccc(Cl)cc2)n2nc(-c3cccnc3)nc2n1	USP30 inh 38
Cc1cc(C)cc(N(CCC(=O)Nc2ccc(N3CCOCC3)cc2)S(=O)(=O)c2ccc(Cl)cc2)c1	USP8 inh 32, USP30 inh 41, USP17 inh 32
Cc1noc(C)c1Cn1cc(-c2nc(-c3cnccn3)no2)ccc1=O	none
CCOc1ccc2nc(C(=O)N3CCN(CC(C)C)CC3)cn2n1	none
Cc1ncc(-c2ccccn2)c(-c2ccc(CNC(=O)Cc3sc(C)nc3C)cc2)n1	USP8 inh 36
Cc1ccc(-c2nccn3cc(C(=O)NCCN4CCN(C)CC4)nc23)cc1	none
Cc1ccc(OCc2n[nH]c(=S)o2)cc1	none
N=C1C(c2nc3ccccc3s2)=C(O)CN1Cc1cccc(F)c1	none
O=C1C(NS(=O)(=O)Cc2cccc(F)c2)CCN1c1ccc(F)cc1 (centres undefined)	USP17 inh 43
COc1ccc(-c2noc(-c3ccc(N4CCC5(CC4)OCCO5)nc3)n2)cc1	USP30 inh 34
CC(C(=O)NCCc1ccc(S(N)(=O)=O)cc1)n1sc2ccccc2c1=O (centres undefined)	USP30 inh 39
O=C(c1ccco1)C1C2C(=O)N(c3cccc(C(F)(F)F)c3)C(=O)C2C2c3ccccc3C=CN12 (centres undefined)	none
COc1ccc(CC(=O)N2CCC3(CC2)N=C(c2ccc(Cl)cc2)C(=O)N3)cc1	none
Fc1cccc(Nc2ncnc3c2oc2ccccc23)c1	none
Cc1ccccc1NC(=O)Cn1c(=O)n(-c2ccc(CC(=O)NCCc3ccccc3)cc2)c(=O)c2sccc21	USP10 block 51, USP8 inh 84
CCc1nnc(-c2cc(S(=O)(=O)N3CCN(c4ccccn4)CC3)c[nH]2)o1	USP8 inh 40.5
COc1cc(NC(=O)CSc2nc3ncccc3o2)ccc1Cl	USP8 inh 85, USP17 inh 47
COc1ccccc1CNC(=O)COc1ccccc1-c1nnc(-c2ccccc2)o1	USP30 inh 30.5
Cc1cn2c(=O)cc(COC(=O)c3ccc(NC(=O)c4ccccc4)cc3)nc2s1	USP17 inh 39
Cn1ccc(-c2cc(C(=O)NCc3ccccn3)c3ccccn23)n1	USP8 inh 35.5
CCCCc1nc2sc3c(NCCCO)ncnc3c2c2c1COC(C)(C)C2	USP17 inh 46.4
Cc1cnnn1-c1ccc(C(=O)Nc2cc(Cl)ccc2Cl)cc1	USP17 inh 68.1
CNc1nc(C2CCCN(C(=O)c3cccc(OC)c3)C2)nc2c1CN(C)CC2 (centres undefined)	none
O=C(N[C@@H]1C[C@@H](Oc2cccc(F)c2)[C@H](O)[C@H]1N1CCOCC1)c1cn[nH]c1	none
Cc1nc2nc(SCc3nc4ccccc4n3C)[nH]c2cc1Br	USP17 inh 53
CC(C)(C)C(=O)C1C2C(=O)N(Cc3ccccc3)C(=O)C2C2c3ccccc3C=CN12 (centres undefined)	USP8 inh 80.6, USP17 inh 56.3
COc1ccc(C)cc1-n1nnnc1SCC(=O)c1cc(C)ccc1C	USP30 inh 32
Cc1ccccc1-c1nc(CN(C)S(=O)(=O)c2ccccc2)c(C)o1	USP30 inh 56
COc1ccc2c(C)c(CC(=O)N3CCN(c4ccccc4)CC3)c(=O)oc2c1	none
Cc1cccc(NC(=O)Cn2c(C)ncc(C(=O)NC3CC3)c2=O)c1	none
Cc1ccc(OCCn2c(=N)n(C(C)C)c3ccccc32)cc1	USP28 block 78
COc1ccc(S(=O)(=O)N2CCC[C@@H](Cn3nnc(-c4ccncc4)n3)C2)cc1	none
CO[C@@H]1C[C@@H](C[C@H]2CC[C@H](C)[C@H]([C@@H](C)C(=O)O)O2)O[C@]2(O[C@](C)([C@H]3CC[C@@](C)([C@@H]4O[C@@H]([C@H]5O[C@](C)(O)[C@H](C)C[C@@H]5C)C[C@@H]4C)O3)C[C@H]2C)[C@@H]1C	USP30 inh 34
CCOC(=O)C1CCCN(C(=O)COc2ccc3c(=O)c(Oc4ccccc4F)c(C)oc3c2)C1 (centres undefined)	none
COc1ccc(CNC(=O)COc2ccccc2-c2nnc(-c3ccccc3)o2)cc1	none
CC(CNC(=O)c1nc(-c2ccc3c(c2)OCC(=O)N3C)no1)c1ccccc1 (centres undefined)	USP28 block 39
COc1ccccc1N(CC(=O)NCc1ccc(F)cc1)C(=O)CCC(=O)Nc1ccccn1	USP30 inh 35
COc1ccccc1-c1c(NC(=O)c2ccc(C)cc2)n(C)c2ccccc2c1=O	none
CCCNc1cc(-c2ccccc2)nc2nc(-c3cccnc3)nn12	USP17 inh 54
COc1ccc2[nH]c3c(c2c1)CCN1C(=O)N(c2ccccc2C(=O)NCc2ccc4c(c2)OCO4)C(=O)[C@]31C	none
COc1ccc(CNC(=O)NC2CCN(c3ccc(F)cc3)C2=O)cc1 (centres undefined)	none
Cc1ccc(CNC(=O)CCCc2nnc3c(=O)n(-c4cccc(F)c4)ccn23)cc1	USP8 inh 36
CCCc1cc(N2CCCCC2)n2nc(-c3cccnc3)nc2n1	USP30 inh 31
CCCCOC(=O)c1c(C)oc2c1cc(NS(=O)(=O)c1ccc(CC)cc1)c1ccccc12	USP8 inh 45
O=C(Cc1ccc(-n2c(=O)c3sccc3n(Cc3ccc(F)cc3)c2=O)cc1)NCCc1ccccc1	USP10 block 37, USP17 inh 67 (no result: USP28 block, USP30 inh)
Cc1ccc2nc(-c3cccc(-c4nc5ccc(C)cc5[nH]4)n3)[nH]c2c1	USP8 inh 55, USP17 inh 54
O=C(NCc1cccnc1)N1C[C@@H]2c3nccn3-c3ccccc3[C@@H]2C1	none
Cc1cnnn1-c1ccc(C(=O)Nc2cccc(Cl)c2)cc1	USP30 inh 54.2, USP17 inh 80.4
